Among all 5,500 compounds or so, about 2,000 (36%) were called active. Roughly 18% stayed inconclusive and do not appear here. Rule as the data show it: active = normalized growth mostly below about 0.91 (no sharp cut-off); inconclusive = no clear call, values can overlap the other calls; inactive = mostly above about 0.92. The list shows a part of the results.
Experiment: chemical genetic growth profiling, strain panel (AID 1159580);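 also: tested at 20 µM; growth read once vehicle control cultures reached saturation at 30 °C; 1 = growth at the plate median or of vehicle wells; lower values mean less growth of the strain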
Settings: S. cerevisiae deletion strains, growth OD
[1] = locus YAL040C, strain CLN3, active compounds read low
[2] = locus YDR363W, strain ESC2, active compounds read low
[3] = locus YER002W, strain NOP16, active compounds read low
[4] = locus YGR078C, strain PAC10, active compounds read low
[5] = locus YMR263W, strain SAP30, active compounds read low
[6] = locus YMR307W, strain GAS1, active compounds read low
[7] = locus YNL175C, strain NOP13, active compounds read low
[8] = locus YNL197C, strain WHI3, active compounds read low
[9] = locus YNL224C, strain SQS1, active compounds read low
[10] = locus YNL322C, strain KRE1, active compounds read low
[11] = locus YOR083W, strain WHI5 (second series), active compounds read low
[12] = locus YHR030C, strain SLT2, active compounds read low
[13] = locus YHR079C, strain IRE1, active compounds read low
[14] = locus YJL095W, strain BCK1, active compounds read low
[15] = locus YJR066W, strain TOR1, active compounds read low
[16] = locus YLR113W, strain HOG1, active compounds read low
[17] = locus YNL183C, strain NPR1, active compounds read low
[18] = locus YOR231W, strain MKK1, active compounds read low
[19] = locus YPL256C, strain CLN2, active compounds read low
[20] = locus YCL061C, strain MRC1, active compounds read low
[21] = locus YJR075W, strain HOC1, active compounds read low
[22] = locus YNL153C, strain GIM3, active compounds read low

Measured: normalized growth

CCn1c(=O)[nH]c2cc(Cl)c(Cl)cc21
inactive: [1] 0.99 | locus YCL061C, strain MRC1 (second series), active compounds read low 1.01 | [2] 0.992 | [3] 0.986 | [4] 0.992 | [5] 1 | [6] 1 | [7] 0.98 | [8] 1 | [9] 1 | [10] 1.01 | [11] 1.04

O=C1c2ccccc2C(=O)C1(O)C1(O)C(=O)c2ccccc2C1=O
inactive: [12] 1.04 | [13] 1.04 | [14] 1.04 | [15] 0.953 | [16] 1.03 | [17] 0.984 | [18] 1.05 | [19] 1.07

O=C1C=CC(=O)c2ccccc21
inactive: locus YER111C, strain swi4, active compounds read low 0.917 | locus YJL129C, strain trk1, active compounds read low 0.951
active: locus YAL021C, strain ccr4, active compounds read low 0.0676 | locus YAL026C, strain drs2, active compounds read low 0.0697 | locus YAL030W, strain snc1, active compounds read low 0.0571 | locus YBL061C, strain skt5, active compounds read low 0.0618 | locus YBR009C, strain hhf1, active compounds read low 0.064 | locus YBR023C, strain chs3, active compounds read low 0.0634 | locus YBR171W, strain sec66, active compounds read low 0.0895 | locus YBR231C, strain swc5, active compounds read low 0.0652 | locus YBR279W, strain paf1, active compounds read low 0.0871 | locus YCL011C, strain gbp2, active compounds read low 0.0594 | locus YCL016C, strain dcc1, active compounds read low 0.0722 | [20] 0.0703 | locus YCL069W, strain vba3, active compounds read low 0.0688 | locus YCR088W, strain abp1, active compounds read low 0.0699 | locus YDL005C, strain med2, active compounds read low 0.0758 | locus YDL040C, strain nat1, active compounds read low 0.0706 | locus YDR001C, strain nth1, active compounds read low 0.0722 | locus YDR069C, strain doa4, active compounds read low 0.0698 | locus YDR137W, strain rgp1, active compounds read low 0.288 | locus YDR159W, strain sac3, active compounds read low 0.36 | locus YDR195W, strain ref2 0.13 | locus YDR297W, strain sur2, active compounds read low 0.0592 | locus YDR334W, strain swr1, active compounds read low 0.0769 | locus YDR335W, strain msn5, active compounds read low 0.0683 | locus YDR392W, strain spt3, active compounds read low 0.109 | locus YEL003W, strain gim4, active compounds read low 0.0565 | locus YEL037C, strain rad23, active compounds read low 0.0781 | locus YEL061C, strain CIN8 (second series), active compounds read low 0.0717 | locus YER015W, strain faa2, active compounds read low 0.0627 | locus YER016W, strain bim1, active compounds read low 0.0642 | locus YER155C, strain BEM2 (second series), active compounds read low 0.107 | locus YFR010W, strain ubp6, active compounds read low 0.0794 | locus YGL167C, strain pmr1, active compounds read low 0.0772 | locus YGL173C, strain kem1, active compounds read low 0.0709 | locus YGL227W, strain vid30, active compounds read low 0.0707 | locus YGL240W, strain doc1, active compounds read low 0.0798 | locus YGL253W, strain hxk2, active compounds read low 0.0667 | locus YHR013C, strain ard1, active compounds read low 0.138 | locus YHR027C, strain rpn1, active compounds read low 0.0646 | [12] 0.102 | [13] 0.12 | locus YHR142W, strain chs7, active compounds read low 0.0814 | locus YJL092W, strain hpr5, active compounds read low 0.074 | locus YJL095W, strain BCK1 (second series), active compounds read low 0.0589 | [14] 0.116 | locus YJL115W, strain asf1, active compounds read low 0.0842 | locus YJL154C, strain vps35, active compounds read low 0.0701 | locus YJL164C, strain tpk1, active compounds read low 0.0603 | locus YJL166W, strain qcr8, active compounds read low 0.0677 | locus YJL187C, strain SWE1, active compounds read low 0.0597 | [15] 0.116 | locus YKL160W, strain elf1, active compounds read low 0.0712 | locus YKR026C, strain gcn3, active compounds read low 0.0708 | locus YKR091W, strain srl3, active compounds read low 0.0627 | locus YLL001W, strain dnm1, active compounds read low 0.071 | locus YLL026W, active compounds read low 0.0579 | locus YLL041C, strain sdh2, active compounds read low 0.0596 | locus YLR027C, strain aat2, active compounds read low 0.0574 | [16] 0.135 | locus YLR221C, strain rsa3, active compounds read low 0.0579 | locus YLR258W, strain gsy2, active compounds read low 0.0611 | locus YLR262C, strain YPT6 (second series), active compounds read low 0.0853 | locus YLR320W, strain mms22, active compounds read low 0.0864 | locus YLR342W, strain FKS1, active compounds read low 0.0683 | locus YLR357W, strain rsc2, active compounds read low 0.137 | locus YLR370C, strain arc18, active compounds read low 0.0746 | locus YLR384C, strain iki3, active compounds read low 0.0643 | locus YML120C, strain ndi1, active compounds read low 0.827 | locus YMR058W, strain fet3, active compounds read low 0.0712 | locus YMR125W, strain sto1, active compounds read low 0.0829 | locus YMR129W, active compounds read low 0.0615 | locus YMR205C, strain PFK2, active compounds read low 0.092 | locus YMR231W, strain pep5, active compounds read low 0.0667 | locus YNL071W, strain lat1, active compounds read low 0.0615 | [17] 0.338 | locus YNL209W, strain ssb2, active compounds read low 0.0608 | locus YNL248C, strain rpa49, active compounds read low 0.0841 | locus YNL322C, strain KRE1 (second series), active compounds read low 0.0674 | locus YNR049C, strain mso1, active compounds read low 0.0752 | locus YOR001W, strain rrp6, active compounds read low 0.0696 | locus YOR070C, strain gyp1, active compounds read low 0.0608 | locus YOR080W, strain dia2, active compounds read low 0.114 | locus YOR083W, strain WHI5, active compounds read low 0.0702 | locus YOR106W, strain vam3, active compounds read low 0.0684 | [18] 0.111 | locus YOR265W, strain rbl2, active compounds read low 0.0588 | locus YOR270C, strain vph1, active compounds read low 0.124 | locus YOR290C, strain snf2, active compounds read low 0.842 | locus YPL051W, strain arl3, active compounds read low 0.0626 | locus YPL078C, strain atp4, active compounds read low 0.41 | locus YPL106C, strain sse1, active compounds read low 0.0998 | locus YPL240C, strain hsp82, active compounds read low 0.0586 | [19] 0.128

COC1=C(OC)C(=O)c2ccccc2C1=O
active: [2] 0.734 | [6] 0.886 | [22] 0.703
inactive: [1] 0.962 | [3] 0.985 | [4] 0.995 | [21] 0.998 | [5] 1.02 | [7] 0.978 | [8] 0.941 | [9] 0.977 | [11] 0.883

Nc1cccc2c1C(=O)c1ccccc1-2
inactive: locus YDR150W, strain NUM1, active compounds read low 0.95 | [10] 1.03
active: locus YAL013W, strain DEP1, active compounds read low 0.676 | locus YBR229C, strain ROT2, active compounds read low 0.313 | [20] 0.438 | locus YDL101C, strain DUN1, active compounds read low 0.368 | locus YEL061C, strain CIN8, active compounds read low 0.516 | [4] 0.617 | [12] 0.134 | locus YHR087W, strain rtc3, active compounds read low 0.0566 | locus YJR043C, strain POL32, active compounds read low 0.756 | [21] 0.0797 | locus YKL190W, strain CNB1, active compounds read low 0.046 | locus YLR039C, strain RIC1, active compounds read low 0.06 | locus YLR058C, strain SHM2 (second series), active compounds read low 0.0581 | locus YLR085C, strain ARP6, active compounds read low 0.0974 | locus YLR262C, strain YPT6, active compounds read low 0.138 | locus YML094W, strain GIM5, active compounds read low 0.553 | locus YMR219W, strain ESC1, active compounds read low 0.664 | [5] 0.837 | [22] 0.125 | locus YNL298W, strain CLA4 (second series), active compounds read low 0.267 | locus YNR030W, strain Alg12, active compounds read low 0.729 | locus YOL006C, strain TOP1, active compounds read low 0.0699 | locus YPL055C, strain LGE1, active compounds read low 0.6 | locus YPL241C, strain CIN2, active compounds read low 0.675 | locus YPR135W, strain CTF4, active compounds read low 0.167

COC1=C(OC)C(=O)C(CCCCCCCCCCO)=C(C)C1=O
inactive: [12] 0.964 | [13] 0.937 | [14] 0.982 | [15] 0.934 | [16] 0.922 | [17] 0.92 | [18] 0.972 | [19] 0.964
